Structures can show the parent of a compound that is named as a salt. ± gives the standard deviation of the averaged measurements.
test system: E. coli TESEC Alr+ wild-type control; experiment: growth (OD600 after 10 h); higher = more growth (less inhibition); conditions: compound 0.1 mM; raw OD600 reference: median of DMSO wells 0.49, cell-free background 0.052
Description: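 TESEC Mtb Alr E. coli (ΔaraC ΔtolC ΔentC Δalr ΔdadX, arabinose-inducible Mtb Alr) or the Alr+ wild-type control strain, grown in defined M9-fructose medium without D-alanine in 96-well plates with Prestwick library compounds at 0.1 mM and 1% DMSO. Low Alr induction is 0.1 µM arabinose and high induction is 10 mM arabinose.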

SMILES	growth
Cc1cccc(N(C)C(=S)Oc2ccc3ccccc3c2)c1 [Tolnaftate]	0.465 ± 0.0063
Cc1ccc(Cl)c(Nc2ccccc2C(=O)O)c1Cl [Meclofenamic acid sodium salt monohydrate]	0.139 ± 0.011
Nc1ncnc2c1ncn2[C@@H]1O[C@H](CO)[C@@H](O)[C@@H]1O [Vidarabine]	0.535 ± 0.069
CCSc1ccc2c(c1)N(CCCN1CCN(C)CC1)c1ccccc1S2 [Thiethylperazine dimalate]	0.0499 ± 0.0032
O=C1[C@H](CC[C@H](O)c2ccc(F)cc2)[C@@H](c2ccc(O)cc2)N1c1ccc(F)cc1 [Ezetimibe]	0.0525 ± 0.0014
COc1cc2ncnc(Nc3ccc(F)c(Cl)c3)c2cc1OCCCN1CCOCC1 [Gefitinib]	0.496 ± 0.03
CCC(=O)O[C@]1(C(=O)SCF)[C@H](C)C[C@H]2[C@@H]3C[C@H](F)C4=CC(=O)C=C[C@]4(C)[C@@]3(F)[C@@H](O)C[C@@]21C [Fluticasone propionate]	0.576 ± 0.026
CCOC(=O)C1=C(C)NC(C)=C(C(=O)OC)C1c1cccc(Cl)c1Cl (stereo not given) [Felodipine]	0.0917 ± 0.0035
CN(C)CCC[C@@]1(c2ccc(F)cc2)OCc2cc(C#N)ccc21 [Escitalopram oxalate]	0.435 ± 0.007
CC(=O)S[C@@H]1CC2=CC(=O)CC[C@]2(C)[C@H]2CC[C@@]3(C)[C@@H](CC[C@@]34CCC(=O)O4)[C@H]12 [Spironolactone]	0.331 ± 0.022
CCN(CC)CCNc1ccc(CO)c2sc3ccccc3c(=O)c12 [Hycanthone]	0.377 ± 0.0077
CCCCCN(C)CCC(O)(P(=O)(O)O)P(=O)(O)O [Ibandronate sodium]	0.462 ± 0.035
CCCC(=O)Nc1ncnc2c1ncn2[C@@H]1O[C@@H]2COP(=O)(O)O[C@H]2[C@H]1OC(=O)CCC [Bucladesine sodium salt]	0.565 ± 0.093
CN(C)CCN1C(=O)c2ccccc2N(C)c2ccccc21 [Dibenzepine hydrochloride]	0.608 ± 0.13
COc1cc(NC(C)CCCN)c2ncccc2c1 (stereo not given) [Primaquine diphosphate]	0.267 ± 0.025
CC(C(=O)O)c1ccc2c(c1)[nH]c1ccc(Cl)cc12 (stereo not given) [Carprofen]	0.594 ± 0.029
CC(C)(Oc1ccc(C2CC2(Cl)Cl)cc1)C(=O)O (stereo not given) [Ciprofibrate]	0.515 ± 0.079
C[C@@](Cc1ccc(O)c(O)c1)(NN)C(=O)O [Carbidopa]	0.499 ± 0.048
CCCCNc1cc(C(=O)O)cc(S(N)(=O)=O)c1Oc1ccccc1 [Bumetanide]	0.492 ± 0.048
CN(C)CCCN1c2ccccc2CCc2ccc(Cl)cc21 [Clomipramine hydrochloride]	0.202 ± 0.26

SMILES	growth
C#C[C@]1(O)CC[C@H]2[C@@H]3CCC4=Cc5oncc5C[C@]4(C)[C@H]3CC[C@@]21C [Danazol]	0.46 ± 0.05
c1coc(CNc2ncnc3nc[nH]c23)c1 [6-Furfurylaminopurine]	0.44 ± 0.022
CCCCNc1c(C(=O)OCC)c(C)nc2c1cnn2CC [Tracazolate hydrochloride]	0.335 ± 0.024
Nc1nc(NC2CC2)c2ncn([C@H]3C=C[C@@H](CO)C3)c2n1 [Abacavir Sulfate]	0.612 ± 0.095
CC(C)(C(=O)O)c1ccc(C(O)CCCN2CCC(C(O)(c3ccccc3)c3ccccc3)CC2)cc1 (stereo not given) [Fexofenadine HCl]	0.567 ± 0.054
NS(=O)(=O)c1cc2c(cc1C(F)(F)F)NCNS2(=O)=O [Hydroflumethiazide]	0.455 ± 0.035
C#C[C@]1(OC(C)=O)CC[C@H]2[C@@H]3CCC4=CC(=NO)CC[C@@H]4[C@H]3CC[C@@]21CC (mixture of isomers) [Norgestimate]	0.185 ± 0.0039
CC1=Nc2ccc(Cl)cc2S(=O)(=O)N1 [Diazoxide]	0.465 ± 0.041
Nc1ccc(S(N)(=O)=O)cc1 [Sulfanilamide]	0.507 ± 0.044
COc1ccc(C(=O)c2ccccc2O)c(O)c1 [Dioxybenzone]	0.355 ± 0.014
CN[C@@H]1[C@@H](O[C@H]2O[C@H](CO)[C@@H](N)[C@H](O)[C@H]2O)OC2C[C@@H](N)[C@@H](O[C@H]3[C@H](O)[C@@H](O)[C@H](N)C[C@@H]3N)OC2[C@@H]1O (stereo not given in full) [Apramycin]	0.0798 ± 0.0039
COc1c2occc2c(OC)c2c(=O)cc(C)oc12 [Khellin]	0.418 ± 0.038
CC1(C)O[C@@H]2C[C@H]3[C@@H]4CCC5=CC(=O)C=C[C@]5(C)[C@H]4[C@@H](O)C[C@]3(C)[C@]2(C(=O)CO)O1 [Desonide]	0.496 ± 0.062
Cc1cc(O)c(C(=O)N[C@@H](C(=O)N[C@@H]2C(=O)N3C(C(=O)O)=C(CSc4nnnn4C)CS[C@H]23)c2ccc(O)cc2)cn1 [Cefpiramide]	0.584 ± 0.046
CO[C@@H]1[C@@H](OC(N)=O)[C@@H](O)[C@H](Oc2ccc3c(O)c(NC(=O)c4ccc(O)c(CC=C(C)C)c4)c(=O)oc3c2C)OC1(C)C [Novobiocin sodium salt]	0.0556 ± 0.0007
Cc1nc2ccccn2c(=O)c1CCN1CCC(C(=O)c2ccc(F)cc2)CC1 [Pirenperone]	0.469 ± 0.013
CC(=O)c1ccc2c(c1)N(CCCN(C)C)c1ccccc1S2 [Acetopromazine maleate salt]	0.47 ± 0.012
C=CC[N@@+]12CC[C@@]34c5ccccc5N5/C=C6/[C@H]7C[C@H]8[C@@]9(CC[N@@+]8(CC=C)C/C7=C/CO)c7ccccc7N(/C=C(/[C@@H](C[C@@H]31)/C(=C\CO)C2)[C@H]54)[C@@H]69 [Alcuronium chloride]	0.456 ± 0.037
CC1(C)OC(=O)NC1=O [Dimethadione]	0.526 ± 0.075
O=C(c1ccccc1)c1ccc2n1CCC2C(=O)O (stereo not given) [Ketorolac tromethamine]	0.531 ± 0.076
